The values that follow come from PubChem BioAssay (EPA / NIEHS).

Inconclusive results are not listed. Activity calls are given as the source filed them. How the source made its calls: active means hit-call score of the fitted dose curve at least 0.9, where 1 is the maximum; inconclusive means response in the unintended direction; inactive means score below 0.9.

In this experiment the target is chimpanzee Androgen Receptor (AR), AR (gene 747460) (UniProt O97775). As to the kind of experiment: NVS_NR_cAR: NovaScreen (NVS) Nuclear Receptor Binding Assay for chimpanzee Androgen Receptor (AR) (AID 2283346).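 Further: a loss of bound radioligand signal versus DMSO counts as binding.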 The method, then: NVS_NR_cAR is a biochemical, single-readout assay that uses extracted gene-proteins from Sf9/Sf21 in a cell-free assay. Measurements were taken 72 hours after chemical dosing in a 96-well plate.NVS_NR_cAR is one of one assay component(s) measured or calculated from the NVS_NR_cAR assay. It is designed to make measurements of radioligand binding, a form of binding reporter, as detected with scintillation counting signals by Lysate-based radiodetection technology.Data from the assay component NVS_NR_cAR was analyzed into 1 assay endpoint. This assay endpoint, NVS_NR_cAR, was analyzed in the positive analysis fitting direction relative to DMSO as the negative control and baseline of activity. Using a type of binding reporter, loss-of-signal activity can be used to understand changes in the binding as they relate to the gene AR. Furthermore, this assay endpoint can be referred to as a primary readout, because the performed assay has only produced 1 assay endpoint. To generalize the intended target to other relatable targets, this assay endpoint is annotated to the nuclear receptor intended target family, where the subfamily is steroidal.
Sequence of chimpanzee Androgen Receptor (AR), AR (gene 747460) (O97775 whole entry, looked up): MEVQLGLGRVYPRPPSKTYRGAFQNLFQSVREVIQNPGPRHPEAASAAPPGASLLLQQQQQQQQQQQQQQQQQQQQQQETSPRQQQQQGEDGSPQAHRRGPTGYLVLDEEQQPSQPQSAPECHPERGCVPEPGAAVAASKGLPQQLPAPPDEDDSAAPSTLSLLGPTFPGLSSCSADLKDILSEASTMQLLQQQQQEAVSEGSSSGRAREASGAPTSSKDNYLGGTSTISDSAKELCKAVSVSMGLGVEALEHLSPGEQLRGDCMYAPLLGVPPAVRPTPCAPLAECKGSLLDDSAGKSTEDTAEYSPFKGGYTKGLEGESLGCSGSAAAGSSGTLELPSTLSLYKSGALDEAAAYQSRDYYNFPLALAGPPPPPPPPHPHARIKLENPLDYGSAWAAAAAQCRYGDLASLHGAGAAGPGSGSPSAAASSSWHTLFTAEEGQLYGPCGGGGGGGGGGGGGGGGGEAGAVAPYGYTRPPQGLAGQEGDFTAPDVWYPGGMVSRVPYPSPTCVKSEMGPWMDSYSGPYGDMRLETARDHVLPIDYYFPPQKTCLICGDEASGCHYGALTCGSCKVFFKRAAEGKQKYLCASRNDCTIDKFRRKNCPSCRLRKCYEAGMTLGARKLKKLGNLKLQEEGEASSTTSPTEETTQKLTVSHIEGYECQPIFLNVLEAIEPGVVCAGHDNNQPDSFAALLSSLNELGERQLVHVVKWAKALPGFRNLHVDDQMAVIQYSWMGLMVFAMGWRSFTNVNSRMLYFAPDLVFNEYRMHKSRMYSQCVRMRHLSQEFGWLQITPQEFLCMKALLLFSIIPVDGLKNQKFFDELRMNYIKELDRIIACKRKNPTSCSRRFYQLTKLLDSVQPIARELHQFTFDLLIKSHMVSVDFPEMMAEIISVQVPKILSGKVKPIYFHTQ
Binding assays used specific radioligands (tritiated, iodinated) with non-radioactive competitive displacement ligands in agonist or antagonist protocols (as indicated) and various reference compounds and inhibitors to titrate specific binding to receptors and transporters. Most enzyme assays (CYPs, kinases, phosphatases, proteases, HDACs) used recombinant protein and specific substrates (fluorescence mostly, some colorimetric and radioactive) and inhibitors, followed by a biochemical separation of substrate and product. All assays for the biochemical HTS were initially run in duplicate at a single concentration (10 uM for CYP450 assays and 25 uM for all others). […] Each assay was run with positive and negative controls, and concurrent controls on every plate. The follow-up (secondary) screen tested active chemical-pairs in concentration series, as well as a few additional assays not tested in the primary screen, some selected negative inactives, and several cases re-run in the concentration series for confirmatory purposes.
On to `C=CCc1ccc(O)c(OC)c1`, for which the AC50 was 21 µM (active). On the same count and under the same terms, the value for `CCCCC(CC)COC(=O)CC(C(=O)OCC(CC)CCCC)S(=O)(=O)O` (stereo unspecified) was 17.7 µM (active).

Consider `COc1ccc(S(=O)(=O)N2C(=O)[C@@](c3ccccc3OC)(N3C[C@H](O)C[C@H]3C(=O)N(C)C)c3cc(Cl)ccc32)c(OC)c1`, for which the AC50 is 13.8 µM (active).

Consider `CCCCN(CCCC)CCCC`, for which the compound was called inactive.

With `Nc1ccc2c(c1)C(=O)c1ccccc1C2=O`, the concentration at half-maximal activity (AC50) is 19.8 µM (active). In the case of `CCNc1cccc(C)c1`, the compound was classed as inactive. With `Cc1cc(NC(=O)C(=O)O)cc(C)c1Oc1ccc(O)c2c1CCC2`, the compound was classed as inactive. For `CNCc1cc(F)ccc1Oc1ccc(Cl)c(Cl)c1`, the AC50 is 16.6 µM (active). With `C=CCOC(=O)c1ccccc1C(=O)OCC=C`, the AC50 is 14.5 µM (active). Consider `C[C@]12C=CC(=O)C=C1CC[C@@H]1[C@@H]2C(=O)C[C@@]2(C)[C@H]1CC[C@]2(O)C(=O)CO`, for which the AC50 is 14.8 µM (active). As to `Cc1nc(-c2ccc3c(c2)CCN(CCC2CCC(NC(=O)/C=C/c4ccc(F)cc4)CC2)CC3)no1` (stereo unspecified), the result was inactive.
